ALDH1A1 block = blocks purified human ALDH1A1 activity. Purified ALDH1A1, NADH fluorescence, propionaldehyde substrate. Potency, µM (highest dose often 75.3 µM), usual class: inhibitors. 220,000 compounds, 7.3% hits; active = well fitted inhibition curve with a large enough effect, not every such curve was filed as active; inconclusive = small, poorly fitted or top-dose-only effect, or another doubt; inactive = no such curve, though single readings can be large or run the other way
Lamin A splicing = changes lamin A minigene splicing in HeLa cells; HeLa LMNA splicing GFP/RFP minigene ratio, 48 h; Potency, µM (series often up to 46.1 µM), actives largely listed as inhibitors; 200,000 compounds, 0.01% hits; active = well fitted inhibition curve with a large enough effect in the signal ratio, with a control signal flat, not every such curve was filed as active; inconclusive = small, poorly fitted or top-dose-only effect, or effect the other way, or a change in a side signal; the % refers to the signal ratio
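S3 HeLa cells stably expressing lamin A-EGFP splicing minigene plus DsRed2, 600 cells/well, 48 h compound exposure at 37C. Laser-scanning cytometry; analysed as GFP (500-530 nm)/RFP (575-640 nm) total intensity ratio; 0.5% DMSO vehicle.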
HTT cytoprotect = Huntington cell model cytoprotection by ATP luminescence. PC12 HTT-Q103 induced, cytoprotection, ATP luminescence, 40 h. 230,000 compounds, 0.14% hits. AID 1471. Potency, µM (doses to about 56.4 µM), most hits filed as activators; note: nearly all actives have a fitted effect of over 45% in size
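ATP quantification (ATPlite) reports survival of PC12 cells in which tebufenozide, 100 nM final, switches on Htt exon 1 with 103 glutamines linked to GFP; compounds are titrated.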
HttQ103 aggreg = mutant huntingtin aggregation inhibition | PC12 HttQ103-GFP aggregates, Acumen cytometry, 40 h | Potency, µM (series often up to 46.1 µM), hits mostly inhibitors | 220,000 compounds, 1.1% hits | AID 1688; note: nearly all actives have a fitted effect of over 60% in size
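Ecdysone-promoter PC12 model expressing HTT exon 1 Q103 fused to GFP, induced by tebufenozide at 100 nM final. Compounds titrated; aggregates sized 1–25 µm scored on a 488 nm laser cytometer.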
HPGD inh = inhibitors of human 15-hydroxyprostaglandin dehydrogenase (HPGD); P15428; 150,000 compounds, 4.3% hits; Potency, µM, most hits filed as inhibitors; purified HPGD, NADH fluorescence kinetic, PGE2 substrate; AID 894; active = well fitted inhibition curve with a large enough effect, not every such curve was filed as active; inconclusive = small, poorly fitted or top-dose-only effect, or another doubt; inactive = no such curve, though single readings can be large or run the other way
Target sequence (P15428 whole entry, looked up): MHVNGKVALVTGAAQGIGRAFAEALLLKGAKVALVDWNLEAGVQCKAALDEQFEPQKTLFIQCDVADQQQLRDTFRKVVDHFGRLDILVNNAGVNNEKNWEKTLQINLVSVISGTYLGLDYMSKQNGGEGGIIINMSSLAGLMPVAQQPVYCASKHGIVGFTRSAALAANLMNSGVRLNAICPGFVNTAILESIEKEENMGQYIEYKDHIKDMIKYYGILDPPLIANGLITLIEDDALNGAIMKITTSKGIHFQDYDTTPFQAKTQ
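NADH formation kinetics: reaction with 30 uM PGE2 and 1 mM NAD+ (final), 20 nM enzyme, Tris-HCl pH 8 with Tween 20, after 15 min compound preincubation at room temperature. Fluorescence change, last versus first of five reads.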
Luc counter = Kinase-Glo luciferase inhibition (counter-screen); Kinase-Glo luciferase, ATP luminescence, 8 min; Potency, µM (top dose mostly 38.3 µM), hits mostly inhibitors; 200,000 compounds, 0.28% hits; Q27757; note: nearly all actives have a fitted effect of over 60% in size
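Compounds were added to a substrate mix at pH 7.2 (50 mM imidazole, 10 uM ATP, within the enzyme's linear range), followed by Kinase-Glo detection reagent; luminescence was measured after 8 minutes at ambient temperature.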
Each line names hits and unclear results; the compound was inactive in the other large screens. Only some compounds are listed: those with a hit (about 9% of all), similar ones and a draw of the others. Unless noted, calls come from the whole dose curve; as a rule, active = well fitted curve in the direction sought with a large enough effect; inconclusive = small, poorly fitted or top-dose-only effect, or another doubt; inactive = no such curve, though single readings can be large; an effect the other way counts as inactive or inconclusive.

COc1ccc(C2CC(=O)C3=C(C2)Nc2ccccc2N(C(=O)C2CC2)C3c2cccnc2)cc1OC (centres undefined)	ALDH1A1 block 14µM
O=C(Cc1cccs1)NCc1ccccc1F	HPGD inh 25µM
Cc1c(Cl)ccc2c1NC(=O)C21NC(CCC(N)=O)[C@H]2C(=O)N(c3ccc(Cl)cc3)C(=O)[C@H]21 (some centres undefined)	ALDH1A1 block 8.9µM
COC(=O)c1ccc(NC(=S)Nc2ccccn2)cc1	none
Cc1cc(C)nc(SCCN(C)C)n1	none (no result: Lamin A splicing, HPGD inh)
CC1CN(c2snnc2C=C2C(=O)OC(C)(C)OC2=O)CC(C)O1 (centres undefined)	ALDH1A1 block 20µM (no result: Lamin A splicing, HPGD inh)
O=C(COc1ccccc1)NCc1cccs1	none
COc1ccccc1N1CCN(C(c2cc3cc(C)ccc3[nH]c2=O)c2nnnn2C2CCCC2)CC1 (centres undefined)	ALDH1A1 block 14µM
CSCCC1NC2(C(=O)Nc3c2ccc(Cl)c3C)[C@@H]2C(=O)N(C3CCCC3)C(=O)[C@H]12 (some centres undefined)	ALDH1A1 block inconclusive
COc1cccc(N2CCN(c3ncnc4c3cnn4-c3ccc(C)cc3C)CC2)c1	ALDH1A1 block inconclusive, Lamin A splicing inconclusive, HttQ103 aggreg 22µM, HPGD inh inconclusive
CCn1c(Cc2ccccc2)nnc1SCC(=O)Nc1ccccc1N1CCOCC1	ALDH1A1 block 8.9µM, Lamin A splicing inconclusive, HttQ103 aggreg inconclusive
Cc1ccc(-n2ncc(C(=O)N3CCN(C4CCCCC4)CC3)c2C2CCN(C(=O)OC(C)(C)C)CC2)cc1	none (no result: ALDH1A1 block, HTT cytoprotect, HttQ103 aggreg, HPGD inh, Luc counter)
CCN1CCN(c2cc(C)c3cc(NC(=O)c4ccc(Br)o4)ccc3n2)CC1	none (no result: HPGD inh, Luc counter)
COc1cc(C(=O)O)ccc1O	HttQ103 aggreg inconclusive (no result: HTT cytoprotect)
COc1ccccc1-c1cncnc1NCCNC(C)=O	none (no result: HttQ103 aggreg, HPGD inh, Luc counter)
Cc1cc(C)n2c(SCC(=O)Nc3ncc(C(F)(F)F)cc3Cl)nnc2n1	ALDH1A1 block 13µM
CO[C@]12C(COC(N)=O)C3=C(C(=O)C(C)=C(N)C3=O)N1CC1NC12 (some centres undefined)	HttQ103 aggreg 13µM (no result: Lamin A splicing)
COC(=O)c1ccccc1NC(=O)CSc1nnc(-c2ccncc2)o1	ALDH1A1 block 18µM, Lamin A splicing inconclusive
COc1ccccc1NS(=O)(=O)c1cc(NC(=O)c2cccs2)ccc1N1CCCCC1	Lamin A splicing inconclusive, HttQ103 aggreg inconclusive
CC12CCC(c3n[nH]c(=S)nc31)C2(C)C (centres undefined)	ALDH1A1 block 20µM, HttQ103 aggreg inconclusive, HPGD inh inconclusive (no result: HTT cytoprotect)
Cc1ccc(NC(=O)CSC2=C(C#N)C(c3ccco3)C3=C(CCCC3=O)N2)cc1 (centres undefined)	ALDH1A1 block inconclusive, Lamin A splicing inconclusive, HttQ103 aggreg inconclusive, HPGD inh inconclusive
Cc1cccc(OCCCN2C(=O)C(=O)c3cc(C)ccc32)c1	ALDH1A1 block 0.1µM, Lamin A splicing inconclusive (no result: HPGD inh)
O=[N+]([O-])c1cc(/C=N\Nc2nccs2)ccc1O	ALDH1A1 block inconclusive, HPGD inh 8.9µM
COC(=O)c1ccc(CSc2nnc(Nc3ccc(OC)cc3)s2)o1	none
Cc1cc(C)cc(-n2c(SCC(=O)NCc3ccco3)nc3ccccc3c2=O)c1	Lamin A splicing inconclusive, HttQ103 aggreg inconclusive
CCN1CCCc2cc(CN(CCN3CCOCC3)C(=O)Nc3ccc(C)c(C)c3)ccc21	ALDH1A1 block 28µM
NC1=NC(=O)/C(=C/c2cccs2)S1	none
Clc1cccc(Nc2c3c(nc4ncnn24)CCC3)c1	ALDH1A1 block inconclusive, HPGD inh 16µM

Bioassay records deposited in PubChem by National Center for Advancing Translational Sciences (NCATS).
